Screening data from PubChem BioAssay.
The list is not random: actives were taken first. Their share in the collection is about 2.2%.
EWS-Fli block: EWS/Fli transcriptional activity inhibition; A673 NR0B1-luciferase reporter, viability-normalised; inhibition, % at 12.6 µM; 0.67% of 350,000 active; AID 651661;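 active = mean inhibition of at least 50% after viability correction, with every replicate also passing that limit; inconclusive = mean reaches 50% but only one of two replicates passes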;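 also: firefly luciferase signal divided by Alamar Blue viability fluorescence both relative to DMSO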
MITF TRPM1 inh: inhibitors of MITF-driven TRPM1 promoter in melanoma cells | SK-MEL-5 TRPM1 promoter luciferase, 24 h | inhibition, % at 12.5 µM | 0.83% of 330,000 active;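 active = mean inhibition across replicates of 60% or more, whatever share of single replicates reaches that level; inconclusive = some that reach 60%, reason not given; inactive = mean inhibition across replicates below 60%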
Shn3 3UTR inh: reduces Shn3 3'UTR luciferase signal in osteoblasts; 0.52% of 360,000 active; Clone20 osteoblast Shn3 3'UTR firefly luciferase, 24 h; inhibition, % at 12.5 µM;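 active = mean inhibition of at least 75% with every replicate also reaching 75%; inconclusive = mean inhibition at least 75% but some replicate below; inactive = mean inhibition below 75%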;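 also: 0% = median of neutral control wells and 100% = pilot-screen positive control compound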
PAX8 reporter: lowers PAX8-driven luciferase in RMG-I cells | inhibition, % at 12.6 µM | AID 652154 | 1.2% of 360,000 active | RMG-I TPO-luciferase reporter, SteadyGlo, 24 h;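 active = mean replicate inhibition at least 60% with every replicate also reaching 60%; inconclusive = only one of the two criteria is met; inactive = mean below 60% and not all replicates reaching 60%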;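 also: luciferase light reporting Pax8 driven TPO promoter activity; plate controls were median of neutral control wells for no effect and mitoxantrone controls for full effect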
LMP1 NFkB inh: reduces LMP1-driven NF-kappaB luciferase signal; LMP1-induced NF-kappaB luciferase reporter cells, luminescence; inhibition, % at 12.5 µM; 0.69% of 350,000 active; AID 504558; in the data active = inhibition above about 41%; inconclusive = no clear call, values can overlap the other calls;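 also: 0% = neutral control wells and 100% = reference inhibitor control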
LGR2 inh: Drosophila LGR2 receptor signaling inhibition; HEK293 LGR2, CRE-luciferase, bursicon-stimulated, 4 h; inhibition, % at 9.99 µM; 0.35% of 380,000 active; AID 720647;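 active = drop in luminescence signal, shown as inhibition above about 50% in the replicate tests, limit read from the data, passing the limit was not always enough; inconclusive = probably only some replicates passing the limit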;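 also: agonist challenge used bursicon conditioned medium at about half maximal strength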
Starred values were filed as active, the others as inactive; ? = inconclusive; / = no result given.

SMILES	EWS-Fli block	MITF TRPM1 inh	Shn3 3UTR inh	PAX8 reporter	LMP1 NFkB inh	LGR2 inh
C#CCN(C[C@H]1[C@H](OC(=O)Nc2c(C)noc2C)[C@H](OC(=O)Nc2c(C)noc2C)C[C@@H](C(=O)OC)[C@H]1C(=O)OC)S(=O)(=O)c1ccc(C)cc1	11	/	-11	97*	-11	31
O=C(Nc1ccc(Oc2c(F)c(F)c(F)c(F)c2F)cc1)OC1CCN2Cc3ccccc3N=C12 (configuration not stated)	/	62*	50	/	-98	/
COc1cccc(S(=O)(=O)N2CCC3(CC2)CN[C@@H](CO)c2[nH]c4cc(OC)ccc4c23)c1	-2	/	/	/	/	26
CO[C@H]1CN(C)C(=O)c2ccc(NS(=O)(=O)c3ccc(C)cc3)cc2OC[C@@H](C)N(C(=O)NC(C)C)C[C@H]1C	-1	/	/	/	/	-4
Cc1c(C(=O)Nc2ccccc2)cnn1-c1ccccc1	-110	-77	-61	-167	-20	-73
CN(C)c1ccc(C=c2c3ccccc3n3c2c2ccccc2[n+]3C)cc1	8	-12	93*	88*	-5	30
C[n+]1ccn(CC(=O)c2cccs2)c1	8	-3	1	8	5	12
CN(C)CC(=O)N1CC2(C1)[C@H](c1ccccc1)[C@H](CO)N2Cc1ccccc1F	16	/	/	-17	/	-24
COc1ccc(C(NC(C)=O)c2ccc3cccnc3c2O)c(OC)c1 (configuration not stated)	/	63*	90*	/	59*	/
COc1ccc(N(C(=O)c2snc(C(N)=O)c2N)C(C(=O)NC2CCCC2)c2cccs2)cc1OC (configuration not stated)	8	-9	2	12	-9	-12
C[C@H](CO)N1C[C@H](C)[C@H](CN(C)Cc2ccc(C(=O)Nc3ccccc3N)cc2)Oc2c(NC(=O)C3CC3)cccc2C1=O	26	/	/	/	/	2
COc1ccccc1-c1cc(C(=O)N/N=C/c2sccc2C)c2ccccc2n1	/	11	27	/	7	/
CC(=O)c1c(NCCc2ccccc2)nc(=S)n(-c2ccccc2)c1C	30	6	11	-11	2	71*
CNC[C@@H]1OCCCC[C@H](C)Oc2ccc(N(C)C)cc2C(=O)N([C@@H](C)CO)C[C@H]1C	5	/	/	0	/	/
COc1ccc(CN2CC3(CCN(Cc4ccccn4)CC3)c3c(n(C)c4cc(OC)ccc34)[C@@H]2CO)cc1	-1	/	/	/	/	-27
C[C@H](CO)N1C[C@H](C)[C@H](CN(C)CC2CCCCC2)Oc2c(NS(=O)(=O)c3cn(C)cn3)cccc2C1=O	9	/	/	3	/	-19
C[C@@H]1CCCCO[C@@H](CN(C)Cc2ccc(Cl)c(Cl)c2)[C@@H](C)CN([C@@H](C)CO)C(=O)c2cc(NC(=O)c3ccccc3)ccc2O1	9	/	/	66*	/	9
C[C@H](CO)N1C[C@H](C)[C@@H](CN(C)Cc2ccc(C(F)(F)F)cc2)OCCCC[C@H](C)Oc2ccc(NC(=O)Nc3ccc(C(F)(F)F)cc3)cc2C1=O	-18	/	/	-9	/	11
CCCCCCc1cc2cc(C(=O)Nc3ccccc3)c(=O)oc2cc1O	/	72*	-12	/	-1	41
C[C@@H]1CN([C@@H](C)CO)C(=O)c2cc(NC(=O)Nc3ccc(C(F)(F)F)cc3)ccc2O[C@@H](C)CCCCO[C@@H]1CN(C)CC1CCCCC1	-12	/	/	108*	/	9
CO[C@@H]1CN(C)C(=O)c2ccc(NC(=O)c3ccc(-c4ccccc4)cc3)cc2OC[C@H](C)NC[C@H]1C	/	/	/	21	/	-6
COc1ccccc1-c1nnc(Sc2nc([N+](=O)[O-])nn2C)o1	/	57	-40	/	57*	31
Cc1ccc(C(=O)c2sc(Nc3ccccc3)c(C#N)c2N)cc1	/	12	26	30	-6	-20
C[C@H]1CN([C@@H](C)CO)C(=O)Cc2cc(NC(=O)CCCCCC(=O)Nc3ccccc3N)ccc2O[C@@H]1CN(C)Cc1ccc(-c2ccccc2)cc1	-16	/	/	-2	/	-17
Cn1cccc1C(=O)NC(=O)COC(=O)c1ccc(S(C)(=O)=O)cc1	1	3	-3	6	-1	-3
SMILES	EWS-Fli block	MITF TRPM1 inh	Shn3 3UTR inh	PAX8 reporter	LMP1 NFkB inh	LGR2 inh
COc1ccc(N/N=C(\C#N)C(=N)N2CCCCC2)cc1	-70	-56	-31	-80	-21	-42
C[C@H](CO)N1C[C@H](C)[C@@H](CN(C)S(=O)(=O)c2cn(C)cn2)Oc2ncc(C3=CCCC3)cc2C1=O	-29	/	/	-37	/	14
COC(=O)N/N=C/c1cc(N=Nc2ccccc2Cl)ccc1O	-12	-63	-61	-81	1	-13
c1ccc(COc2cccc(-c3cc4nc(NCCCn5ccnc5)ccn4n3)c2)cc1	10	/	12	-4	/	80*
Cc1cc(NC(=O)c2cccc(COc3ccc(Br)cc3)c2)no1	86*	10	6	47	43*	-43
CCOc1ccccc1N1CCN(Cc2cccc(OC)c2O)CC1	/	-2	26	/	2	4
COc1cc2c(CCNC(C)=O)c[nH]c2cc1Cl	-6	-11	1	-23	74*	/
CCC(=O)N1C[C@@H](C)[C@H](OC)CN(C)C(=O)c2ccc(NC(=O)C3CC3)cc2OC[C@H]1C	-6	/	/	4	/	14
Cn1c(CCN2CCN(c3ccccn3)CC2)nc2cc(NC(=O)COc3ccc(Cl)cc3)ccc21	/	58	59	67*	24	12
O=C(NNc1nc2ccccc2s1)Nc1ccc(Cl)c(Cl)c1	3	12	-8	64*	-3	18
COc1ccc(S(=O)(=O)Nc2ccc3c(c2)CC(=O)N([C@H](C)CO)C[C@H](C)[C@@H](CN(C)Cc2ccc(Oc4ccccc4)cc2)O3)cc1	28	/	/	68*	/	5
COc1cc(N2C(=O)C=CC2=O)c(OC)cc1Cl	28	-4	/	110*	8	4
O=C1/C(=C\c2ccccc2)CCc2c1[nH]c1ccccc21	/	-55	-47	-134	-25	/
O=C(COC(=O)c1ccccc1O)NC12CC3CC(CC(C3)C1)C2	-7	/	-97	-94	-17	-95
CC(C)C(=O)NC(c1ccco1)c1ccc2cccnc2c1O (configuration not stated)	/	76*	81	/	21	?
Cc1cc(C)nc(SC2=CS(=O)(=O)c3ccccc32)n1	/	7	32	47	-16	/
O=C(N/N=C/c1ccc([N+](=O)[O-])o1)c1ccccc1-n1cccc1	23	78*	7	16	-14	10
OC[C@@H]1[C@@H](c2ccc(C#CC3CC3)cc2)[C@H]2CN(CCC(F)(F)F)CCCCN12	-7	/	/	-9	/	/
Cc1ccc([C@@H]2C[C@H]3[C@@H](CN2S(=O)(=O)c2ccc(Cl)cc2)C(=O)C[C@@H](c2cccc(Cl)c2)N3S(=O)(=O)c2ccc(C)cc2)cc1	7	/	45	11	4	7
